Measured values as given in PubChem BioAssay (NCATS).
“And” between values parts separate entries of the source, which are not always exact repeats. Equal entries are not always repeated. Results filed as inconclusive are left out. The source made the active and inactive calls. Unless noted, calls follow the shape of the dose curve; as a rule, active = well fitted curve in the direction sought with a large enough effect; inconclusive = small, poorly fitted or top-dose-only effect, or another doubt; inactive = no such curve, though single readings can be large; an effect the other way counts as inactive or inconclusive.

Tests used:
[1] = system: HIV-1 nucleocapsid protein NCp7 (binding to TG oligonucleotide); test: HIV Nucleocapsid (AID 346; call rule not given here;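 also: potency is read from the fitted curve at half-maximal effect; potency is for inhibitors that block NC binding and lower polarization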); conditions: HIV-1 NC / fluorescein-TGTGTGTG probe, fluorescence polarization
Outline: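 Fluorescence polarization binding of 100 nM HIV-1 NC to 10 nM fluorescein-labelled TG4xF oligonucleotide. Buffer was Hepes pH 7.5 with 250mM NaCl, 1uM ZnCl2, TCEP and 2-mercaptoethanol. Compounds were incubated 1 hr at room temperature before the read.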

[2] = molecular target: Lysosomal acid glucosylceramidase (Homo sapiens) (UniProt P04062); test: Glucocerebrosidase-p2 (AID 348; in the data active = potency below about 10 µM; also: potency is read from the fitted curve at half-maximal effect); conditions: purified GBA, blue fluorogenic substrate, 40 min
Sequence of Lysosomal acid glucosylceramidase (Homo sapiens) (P04062 whole entry, looked up): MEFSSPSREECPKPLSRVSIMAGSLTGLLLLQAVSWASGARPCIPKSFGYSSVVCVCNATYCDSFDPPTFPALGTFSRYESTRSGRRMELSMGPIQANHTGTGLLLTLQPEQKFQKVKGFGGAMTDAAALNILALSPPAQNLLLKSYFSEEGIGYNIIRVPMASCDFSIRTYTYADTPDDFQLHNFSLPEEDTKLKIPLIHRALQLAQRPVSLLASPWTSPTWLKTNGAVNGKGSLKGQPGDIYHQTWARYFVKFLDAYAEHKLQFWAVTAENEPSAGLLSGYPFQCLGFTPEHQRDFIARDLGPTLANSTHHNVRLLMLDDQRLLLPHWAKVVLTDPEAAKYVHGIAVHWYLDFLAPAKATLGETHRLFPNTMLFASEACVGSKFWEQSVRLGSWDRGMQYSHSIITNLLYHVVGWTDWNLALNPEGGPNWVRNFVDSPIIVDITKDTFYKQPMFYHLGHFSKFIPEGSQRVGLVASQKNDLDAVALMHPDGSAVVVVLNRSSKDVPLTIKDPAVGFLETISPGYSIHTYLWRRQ
Outline: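 Normal human glucocerebrosidase (0.2 nM) with blue fluorogenic substrate (80 uM final) in citrate/phosphate pH 5.9 with 10mM sodium taurocholate, 0.01% tween-20; 40 min RT, NaOH/glycine stop; fluorescence Ex 365/Em 440; AC50 from a titration from 0.6 nM upwards.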

[3] = AP1 Signaling Pathway (AID 357; active = well fitted curve in either direction with a large enough effect, not every such curve was filed as active;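 also: ME-180 reporter cells stimulated with EGF at its EC50 level; % is scaled to controls: 0 for no effect and ±100 for the full control effect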)
Outline: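 In this screen, ME-180 cells in Opti-MEM with 0.5% dialyzed FBS received EC50 EGF and compound titrations for 5 h. AP-1 reporter beta-lactamase was detected via CCF4 ratio, giving AC50 for positive and negative modulators.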

[4] = molecular target: Cytochrome P450 1A2 (Homo sapiens) (UniProt P05177); test: p450-cyp1a2 (AID 410; calls by dose curve; also: potency is read from the fitted curve at half-maximal effect;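 as to activity change, negative = inhibition: -100% = full effect of reference inhibitor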)
Sequence of Cytochrome P450 1A2 (Homo sapiens) (P05177 whole entry, looked up): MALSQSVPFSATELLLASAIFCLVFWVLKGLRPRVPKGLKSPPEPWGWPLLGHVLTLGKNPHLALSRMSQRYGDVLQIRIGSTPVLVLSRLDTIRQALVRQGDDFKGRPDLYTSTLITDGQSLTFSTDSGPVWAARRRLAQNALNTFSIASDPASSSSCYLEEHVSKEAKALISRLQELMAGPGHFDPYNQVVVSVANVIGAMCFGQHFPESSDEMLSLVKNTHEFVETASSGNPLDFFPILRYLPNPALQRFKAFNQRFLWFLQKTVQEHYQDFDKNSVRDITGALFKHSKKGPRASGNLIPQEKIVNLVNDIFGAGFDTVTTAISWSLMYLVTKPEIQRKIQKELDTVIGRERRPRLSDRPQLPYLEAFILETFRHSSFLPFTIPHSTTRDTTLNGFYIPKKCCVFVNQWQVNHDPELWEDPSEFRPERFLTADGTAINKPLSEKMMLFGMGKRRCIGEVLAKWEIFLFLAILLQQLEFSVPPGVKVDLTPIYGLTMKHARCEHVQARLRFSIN
Outline: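 Read-out is luminescence from luciferin produced by CYP1A2 demethylation of Luciferin-ME (100uM, at Km). Detection reagent stopped the 60 min NADPH-dependent reaction; signals were normalized to 57 uM furafylline.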

[5] = NFAT Signaling Pathway (AID 444; active = well fitted curve in either direction with a large enough effect, not every such curve was filed as active;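 also: carbachol stimulus at about its EC50 of 1 µM final; % is scaled to controls: 0 for no effect and ±100 for the full control effect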); conditions: Jurkat NFAT-bla M1, carbachol, beta-lactamase ratio, 5 h
Outline: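 Read-out: CCF4 FRET ratio (460 nm/530 nm) after 1 h RT dye loading, used for %activity and AC50 from titration series. Cells: Jurkat NFAT-β-lactamase/M1 line, treated with compound plus 1 uM carbachol for 5 h, 37 °C.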

[6] = Stat Signaling Pathway (AID 446; active = well fitted curve in either direction with a large enough effect, not every such curve was filed as active;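 also: ME-180 cervical cancer cells given 40 pM IL-6 alongside compound; SIE-controlled beta-lactamase reporter measured as 460/530 nm FRET emission ratio; % is scaled to controls: 0 for no effect and ±100 for the full control effect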)
Outline: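 Overnight-plated ME-180 cells bearing a STAT Inducible Element beta-lactamase reporter; 5 h co-exposure to compound and 40 pM IL-6; values normalized to 300 pM IL-6 and 125 nM JAK inhibitor controls.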

[7] = molecular target: Glucocorticoid receptor (Homo sapiens) (UniProt P04150); test: GR-EFC Redistribution (AID 451; calls by dose curve; also: potency is read from the fitted curve at half-maximal effect); conditions: CHO-K1 GR-EFC translocation, beta-gal luminescence, 2 h
Sequence of Glucocorticoid receptor (Homo sapiens) (P04150 whole entry, looked up, the tested form may be a part): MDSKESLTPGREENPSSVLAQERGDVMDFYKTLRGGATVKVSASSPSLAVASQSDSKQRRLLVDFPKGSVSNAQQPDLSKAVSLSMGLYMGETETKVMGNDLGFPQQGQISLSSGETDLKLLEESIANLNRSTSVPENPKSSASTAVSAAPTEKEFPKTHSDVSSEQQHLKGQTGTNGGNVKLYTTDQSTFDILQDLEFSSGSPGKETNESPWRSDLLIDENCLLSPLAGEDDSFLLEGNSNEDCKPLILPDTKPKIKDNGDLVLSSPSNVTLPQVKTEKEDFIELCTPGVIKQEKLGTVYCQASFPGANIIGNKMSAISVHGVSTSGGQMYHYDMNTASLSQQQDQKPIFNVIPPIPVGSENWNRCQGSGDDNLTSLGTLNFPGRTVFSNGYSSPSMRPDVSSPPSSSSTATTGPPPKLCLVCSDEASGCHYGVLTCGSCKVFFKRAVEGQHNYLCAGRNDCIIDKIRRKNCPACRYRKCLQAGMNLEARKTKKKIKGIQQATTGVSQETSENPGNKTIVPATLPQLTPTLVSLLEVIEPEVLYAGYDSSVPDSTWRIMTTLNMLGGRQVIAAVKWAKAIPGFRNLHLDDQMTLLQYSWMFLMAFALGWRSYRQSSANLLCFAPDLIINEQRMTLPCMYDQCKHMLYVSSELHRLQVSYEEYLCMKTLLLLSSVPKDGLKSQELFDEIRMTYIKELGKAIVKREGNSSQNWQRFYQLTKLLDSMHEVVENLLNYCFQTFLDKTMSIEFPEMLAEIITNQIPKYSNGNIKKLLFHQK
Outline: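 Translocation of GR-ED fusion to nuclear EA restores b-gal, read by luminescence after 1 h room-temperature detection. Engineered CHO-K1 biosensor cells, 1,000/well, exposed 2 h at 37 C to titrations up to 46 uM final.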

[8] = molecular target: Mitogen-activated protein kinase 10 (Mus musculus) (UniProt Q61831); test: JNK3 AlphaScreen Assay (AID 530; active = well fitted curve in either direction with a large enough effect, not every such curve was filed as active;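 also: kinase came from lysate of stimulated human HepG2 cells; signal reports phosphorylation of biotinylated GST-cJun 1-79 at Ser73 with 10 µM ATP; % is scaled to controls: 0 for no effect and ±100 for the full control effect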)
Outline: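 Kinase buffer: 20 mM Tris-HCl pH 7.6, 10 mM MgCl2, 1 mM DTT, 0.1 mM Na3VO4, 0.01% Tween-20; ATP 10 uM. Substrate biotin-GST-cJun(1-79), enzyme from activated HepG2 lysates. Detection by Ser73 phospho-antibody AlphaScreen.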

[9] = molecular target: 3',5'-cyclic-AMP phosphodiesterase 4B (Homo sapiens) (UniProt Q07343); test: qHTS Assay for Inhibitors of PDE-IV (AID 607; active = well fitted activation curve with a large enough effect in the main read-out, with a control signal flat, not every such curve was filed as active; also: % of control where 0% means no effect)
Sequence of 3',5'-cyclic-AMP phosphodiesterase 4B (Homo sapiens) (Q07343 whole entry, looked up): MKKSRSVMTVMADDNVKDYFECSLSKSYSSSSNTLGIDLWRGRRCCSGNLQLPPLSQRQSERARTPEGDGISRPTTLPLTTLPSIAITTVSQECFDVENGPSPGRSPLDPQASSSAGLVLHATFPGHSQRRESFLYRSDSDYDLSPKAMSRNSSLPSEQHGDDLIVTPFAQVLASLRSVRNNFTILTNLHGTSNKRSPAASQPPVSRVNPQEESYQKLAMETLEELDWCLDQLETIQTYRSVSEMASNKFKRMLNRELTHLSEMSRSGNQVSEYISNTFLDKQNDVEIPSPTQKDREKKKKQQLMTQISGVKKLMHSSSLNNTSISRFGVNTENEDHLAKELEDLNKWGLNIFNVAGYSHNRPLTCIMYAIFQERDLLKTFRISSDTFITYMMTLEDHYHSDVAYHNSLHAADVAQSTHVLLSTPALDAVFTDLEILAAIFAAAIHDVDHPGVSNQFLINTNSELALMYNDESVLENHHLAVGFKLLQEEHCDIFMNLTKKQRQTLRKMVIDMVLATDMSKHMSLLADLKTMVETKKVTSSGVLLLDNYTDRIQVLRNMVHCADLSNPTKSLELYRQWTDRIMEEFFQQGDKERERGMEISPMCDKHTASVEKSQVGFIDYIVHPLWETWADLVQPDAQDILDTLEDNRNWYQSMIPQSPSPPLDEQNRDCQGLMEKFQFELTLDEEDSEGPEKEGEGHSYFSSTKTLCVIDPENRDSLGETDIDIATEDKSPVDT
Outline: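 Live HEK293 cells with a modified cyclic nucleotide-gated (CNG) channel report intracellular cAMP via membrane-potential dye fluorescence (ex 535/em 590 nm). Endogenous PDE-IV was targeted. Compounds were tested at up to 22.9 uM final; RO 20-1724 100 uM served as control.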

[10] = qHTS Assay for Lipid Storage Modulators (AID 1519; calls by dose curve); conditions: Drosophila S3 cells, BODIPY lipid droplet/cell ratio, laser cytometry, cells loaded with oleic acid
Outline: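 Cells seeded at 5,000 per well were treated with compounds over a concentration series and loaded with oleic acid (400 uM, as added). Lipid droplet fluorescence (488 nm excitation, 500-530 nm channel) was read by laser-scanning cytometry and normalized to 20 uM Triacsin C.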

[11] = Primary qHTS for small molecule stabilizers of the endoplasmic reticulum resident proteome: Secreted ER Calcium Modulated Protein (SERCaMP) assay (AID 1508630); also: % is scaled to controls: 0 for no effect and ±100 for the full control effect
Outline: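 The SH-SY5Y reporter protocol was run at 3 concentrations up to 38.3 uM (primary) or 11 concentrations (follow-up): 16 h compound, 100 nM thapsigargin for 4 h, then extracellular luciferase luminescence.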

[12] = molecular target: Cytochrome P450 3A4 (Homo sapiens) (UniProt P08684); test: qHTS Assay for Activators of Cytochrome P450 3A4 (AID 885); also: nearly all actives have a fitted effect of over 65% in size
Sequence of Cytochrome P450 3A4 (Homo sapiens) (P08684 whole entry, looked up): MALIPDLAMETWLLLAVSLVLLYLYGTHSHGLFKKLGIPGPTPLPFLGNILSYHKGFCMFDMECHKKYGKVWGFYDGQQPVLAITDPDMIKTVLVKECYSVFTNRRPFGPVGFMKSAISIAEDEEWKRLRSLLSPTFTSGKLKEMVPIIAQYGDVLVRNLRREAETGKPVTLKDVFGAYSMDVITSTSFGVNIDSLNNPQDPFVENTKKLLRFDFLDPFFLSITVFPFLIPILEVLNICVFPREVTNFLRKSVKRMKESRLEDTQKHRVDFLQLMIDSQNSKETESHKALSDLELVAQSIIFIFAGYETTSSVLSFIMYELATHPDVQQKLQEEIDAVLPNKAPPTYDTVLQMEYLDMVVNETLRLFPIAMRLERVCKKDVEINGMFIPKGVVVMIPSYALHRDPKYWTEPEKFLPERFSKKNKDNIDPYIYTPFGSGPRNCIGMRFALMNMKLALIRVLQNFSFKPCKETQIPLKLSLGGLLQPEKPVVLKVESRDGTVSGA
Outline: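 Using 20nM recombinant human CYP3A4 in potassium phosphate (200mM), substrate Luciferin-PPXE at 25uM, luminescent luciferin detection followed a 60-min RT NADPH reaction; data scaled to 57 uM ketoconazole.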

[13] = molecular target: Cytochrome P450 2D6 (Homo sapiens) (UniProt P10635); test: qHTS Assay for Inhibitors and Substrates of Cytochrome P450 2D6 (AID 891); also: potency is read from the fitted curve at half-maximal effect; nearly all actives have a fitted effect of over 60% in size
Sequence of Cytochrome P450 2D6 (Homo sapiens) (P10635 whole entry, looked up): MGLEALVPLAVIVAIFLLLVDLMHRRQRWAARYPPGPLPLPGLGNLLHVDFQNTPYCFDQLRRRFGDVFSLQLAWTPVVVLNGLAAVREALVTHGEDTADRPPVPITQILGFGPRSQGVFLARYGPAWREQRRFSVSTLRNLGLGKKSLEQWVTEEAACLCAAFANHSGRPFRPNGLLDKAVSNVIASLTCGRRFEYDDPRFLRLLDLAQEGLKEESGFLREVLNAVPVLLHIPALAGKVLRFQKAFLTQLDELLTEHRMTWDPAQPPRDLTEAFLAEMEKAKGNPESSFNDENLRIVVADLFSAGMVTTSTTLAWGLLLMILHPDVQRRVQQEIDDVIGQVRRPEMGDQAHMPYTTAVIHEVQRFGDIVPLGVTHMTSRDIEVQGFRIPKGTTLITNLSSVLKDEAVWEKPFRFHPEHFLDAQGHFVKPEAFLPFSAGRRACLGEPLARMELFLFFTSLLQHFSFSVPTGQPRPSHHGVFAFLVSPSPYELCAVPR
Outline: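 Luminescent read-out of luciferin formed by 5 nM human CYP2D6 demethylating 30 uM Luciferin-ME EGE (Km level) over 60 min at room temperature after NADPH regeneration addition. Data normalized to full inhibition by 1.43 uM quinidine.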

[14] = molecular target: Glucocorticoid receptor (Homo sapiens) (UniProt P04150); test: GR-GFP Redistribution (AID 450;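 active = compounds whose dose series gives a full or clear partial fitted curve of increased nuclear translocation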; also: potency is read from the fitted curve at half-maximal effect); conditions: U2OS GR-GFP nuclear translocation, laser cytometry, 2 h
[15] = molecular target: Cytochrome P450 3A4 (Homo sapiens) (UniProt P08684); test: qHTS Assay for Inhibitors and Substrates of Cytochrome P450 3A4 (AID 884); also: % is scaled to controls: 0 for no effect and ±100 for the full control effect; nearly all actives have a fitted effect of over 50% in size
Outline: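 Luminescent readout of luciferin produced by CYP3A4 (20 nM) dealkylation of Luciferin-PPXE, 25 uM (its KM). NADPH-driven reaction ran 60 min at RT after 10 min compound preincubation; data scaled to 57 uM ketoconazole as 100% inhibition.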

[16] = molecular target: Cytochrome P450 2C19 (Homo sapiens) (UniProt P33261); test: qHTS Assay for Inhibitors and Substrates of Cytochrome P450 2C19 (AID 899); also: % is scaled to controls: 0 for no effect and ±100 for the full control effect; nearly all actives have a fitted effect of over 60% in size
Sequence of Cytochrome P450 2C19 (Homo sapiens) (P33261 whole entry, looked up): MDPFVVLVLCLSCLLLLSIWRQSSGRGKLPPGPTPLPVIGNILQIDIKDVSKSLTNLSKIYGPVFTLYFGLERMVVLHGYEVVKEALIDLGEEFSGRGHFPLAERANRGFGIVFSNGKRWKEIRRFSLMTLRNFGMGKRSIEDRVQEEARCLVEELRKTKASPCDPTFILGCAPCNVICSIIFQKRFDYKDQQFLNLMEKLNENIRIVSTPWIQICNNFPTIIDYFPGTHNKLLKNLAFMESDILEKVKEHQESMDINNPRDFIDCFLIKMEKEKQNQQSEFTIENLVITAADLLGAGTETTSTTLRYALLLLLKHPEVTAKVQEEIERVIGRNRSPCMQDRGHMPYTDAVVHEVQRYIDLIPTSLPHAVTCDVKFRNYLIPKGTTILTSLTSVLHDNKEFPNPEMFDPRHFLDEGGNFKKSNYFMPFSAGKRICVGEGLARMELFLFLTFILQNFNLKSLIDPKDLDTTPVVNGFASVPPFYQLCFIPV
Outline: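 5nM enzyme + 10uM Luciferin-H EGE (=KM), 50mM KPO4; cpd pin-transferred, 10 min 37C; NADPH regen, 60 min 37C; stopped w/ luciferin detection reagent, 20 min; luminescence. Normalized to 57uM ketoconazole (AC100).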

[17] = Confirmation and Secondary Assay for Modulators of Hemoglobin Beta Chain Splicing at IVS2 654 locus (AID 910);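 also: HeLa cells stably carrying EGFP split by mutant beta-globin IVS2-654 intron; per-well total GFP intensity by laser scanning cytometry after 2-day treatment; % of control where 0% means no effect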
Outline: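 Readout: per-well total peak green fluorescence (488 nm ex, 500–520 nm em) from objects 5–250 µm, reflecting correct splicing of an EGFP-654 reporter. Compounds were applied for 2 days at 37 °C to overnight-plated HeLa EGFP-654 cells; controls were DMSO and 500 nM IVS2-654 PNA.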

[18] = Confirmation and Secondary Assay for Modulators of Hemoglobin Beta Chain Splicing at IVS2 705 locus (AID 930);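 also: HeLa cells stably expressing the EGFP-705 splicing reporter; GFP fluorescence per well restored by corrected splicing of the IVS2-705 intron in EGFP; % of control where 0% means no effect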
Outline: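 Assay measures total GFP intensity per well in HeLa EGFP-705 cells after 2 days with compound; mis-splicing normally truncates EGFP, so fluorescence indicates corrected splicing.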

[19] = molecular target: Ubiquitin carboxyl-terminal hydrolase 1 (Homo sapiens) (UniProt O94782); test: Inhibitors of USP1/UAF1: Pilot qHTS (AID 504865);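 also: rhodamine fluorescence freed from ubiquitin-rhodamine substrate followed over time; top concentration of the series differs between compounds; % is scaled to controls: 0 for no effect and ±100 for the full control effect; nearly all actives have a fitted effect of over 35% in size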
Outline: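 USP1/UAF1 complex at 1 nM preincubated 15 min at room temperature with compound, then Ub-Rho substrate added at 150 nM final. Fluorescence (480/540 nm) read kinetically in 50 mM HEPES pH 7.8, 0.5 mM EDTA, 1 mM TCEP, 0.1 mg/ml BSA, 0.01% Tween-20.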

[20] = molecular target: Tumor susceptibility gene 101 protein (Homo sapiens) (UniProt Q99816); test: qHTS Assay for Iinhibitors of HIV-1 Budding by Blocking the Interaction of PTAP/TSG101: Hit Validation (AID 651600); also: potency is read from the fitted curve at half-maximal effect; nearly all actives have a fitted effect of over 70% in size
Outline: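 Fluorescence polarization binding assay: Tsg101 binding domain (10 uM) mixed with compounds and FITC-labeled PTAP peptide (50 nM) in HEPES pH 7.5, 0.15 M NaCl, 0.01% Tween 20, EDTA, TCEP; 20 min at r.t.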

[21] = molecular target: Cytochrome P450 2D6 (Homo sapiens) (UniProt P10635); test: Cytochrome P450 family 2 subfamily D member 6 (CYP2D6) small molecule antagonists: luciferase biochemical (cell-free) qHTS assay (AID 1645840; active = well fitted curve in the direction sought with a large enough effect in the repeat runs; an effect the other way counts as inactive or inconclusive; also: potency is read from the fitted curve at half-maximal effect; nearly all actives have a fitted effect of over 55% in size)
Outline: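 P450-Glo CYP2D6 system: proluciferin substrate converted by enzyme to luciferin, read by luminescence proportional to activity. Enzyme-substrate mix with compound 10 min at room temperature, then NADPH regeneration 1 h before detection reagent.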

[22] = molecular target: Cytochrome P450 3A4 (Homo sapiens) (UniProt P08684); test: Cytochrome P450 family 3 subfamily A member 4 (CYP3A4) small molecule antagonists: luciferase qHTS assay (AID 1645841; active = well fitted curve in the direction sought with a large enough effect in the repeat runs; an effect the other way counts as inactive or inconclusive; also: nearly all actives have a fitted effect of over 45% in size)
Outline: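 Luminescent CYP3A4 activity readout: compounds plus enzyme-substrate mix 10 min at room temperature, reaction started with NADPH regenerating system for 1 h, stopped with detection reagent, read after 20 min. Ketoconazole served as control.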

[23] = molecular target: Rap guanine nucleotide exchange factor 3 (Homo sapiens) (UniProt O95398); test: Confirmatory qHTS for antagonist of cAMP-regulated guanine nucleotide exchange factor 3 (EPAC1) (AID 1645880);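 also: plate controls were DMSO only for no effect and full effect of the ATA control for full effect; nearly all actives have a fitted effect of over 55% in size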
Sequence of Rap guanine nucleotide exchange factor 3 (Homo sapiens) (O95398 whole entry, looked up): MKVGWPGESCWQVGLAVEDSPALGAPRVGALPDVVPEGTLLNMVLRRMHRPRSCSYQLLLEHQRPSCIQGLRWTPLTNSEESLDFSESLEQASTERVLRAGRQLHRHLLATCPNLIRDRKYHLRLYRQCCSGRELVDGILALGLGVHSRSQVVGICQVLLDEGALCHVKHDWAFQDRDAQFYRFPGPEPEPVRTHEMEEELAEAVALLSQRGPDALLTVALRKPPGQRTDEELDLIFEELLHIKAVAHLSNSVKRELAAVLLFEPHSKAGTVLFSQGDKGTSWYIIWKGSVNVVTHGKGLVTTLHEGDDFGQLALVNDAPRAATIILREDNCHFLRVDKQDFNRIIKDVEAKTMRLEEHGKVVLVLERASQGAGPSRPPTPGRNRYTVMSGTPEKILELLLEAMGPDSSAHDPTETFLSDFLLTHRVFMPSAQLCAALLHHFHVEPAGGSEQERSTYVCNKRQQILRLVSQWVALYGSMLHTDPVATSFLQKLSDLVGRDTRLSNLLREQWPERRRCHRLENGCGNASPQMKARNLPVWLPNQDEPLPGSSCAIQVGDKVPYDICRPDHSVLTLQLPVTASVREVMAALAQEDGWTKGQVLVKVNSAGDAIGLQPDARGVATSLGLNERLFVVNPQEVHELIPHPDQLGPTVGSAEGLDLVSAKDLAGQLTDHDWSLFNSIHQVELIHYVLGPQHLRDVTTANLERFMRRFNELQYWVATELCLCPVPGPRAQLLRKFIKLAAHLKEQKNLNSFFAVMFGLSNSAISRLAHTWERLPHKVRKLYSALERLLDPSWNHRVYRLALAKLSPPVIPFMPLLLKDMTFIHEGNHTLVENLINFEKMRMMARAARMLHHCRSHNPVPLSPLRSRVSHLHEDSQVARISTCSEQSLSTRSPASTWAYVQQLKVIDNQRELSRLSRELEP
Outline: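 Released BODIPY-GDP fluoresces less than Rap1-bound BODIPY-GDP; the signal is followed at 480/540 nm at 5-min intervals over 30 min, after 5 min at room temperature. Reactions contain 100 nM EPAC1, 250 nM RAP1B-BODIPY-GDP and 50 uM GDP; results are normalized to ATA and DMSO.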

[24] = molecular target: Rap guanine nucleotide exchange factor 3 (Homo sapiens) (UniProt O95398); test: Confirmatory qHTS for agonist of cAMP-regulated guanine nucleotide exchange factor 3 (EPAC1) (AID 1645881); also: potency is read from the fitted curve at half-maximal effect; nearly all actives have a fitted effect of over 75% in size
[25] = molecular target: Rap guanine nucleotide exchange factor 4 (Homo sapiens) (UniProt Q8WZA2); test: Confirmatory qHTS for antagonist of cAMP-regulated guanine nucleotide exchange factor 4 (EPAC2) (AID 1645885); also: % is scaled to controls: 0 for no effect and ±100 for the full control effect; nearly all actives have a fitted effect of over 25% in size
[26] = molecular target: Rap guanine nucleotide exchange factor 3 (Homo sapiens) (UniProt O95398); test: Counterscreen qHTS for antagonist of cAMP-regulated guanine nucleotide exchange factor 3 (EPAC1) (AID 1645888); also: % of control where 0% means no effect
Outline: (§1)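 Rap1B-BODIPY-GDP 250 nM + GDP 50 uM; cpds 7-pt, final 9.74 nM–152 uM (activator mode) or from 7.32 nM upwards (inhibitor mode); RT; FI 480/540 nm at 5 and 30 min, then ± cAMP, reread.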

[27] = molecular target: Rap guanine nucleotide exchange factor 3 (Homo sapiens) (UniProt O95398); test: Counterscreen qHTS for agonist of cAMP-regulated guanine nucleotide exchange factor 3 (EPAC1) (AID 1645889); also: potency is read from the fitted curve at half-maximal effect; nearly all actives have a fitted effect of over 40% in size
Outline: as §1

[28] = measured here: cell count channel max response
[29] = measured here: lipid channel max response

c1csc(CN2CC3(CCNCC3)C2)n1
10.7%: max response [10, 28]
inactive: Potency [1] > 20 µM | Potency [2] > 11.4 µM | outcome [3] | Potency [4] | activity change, negative = inhibition ([5]; at 7.69 µM (top of the series)) 5.76% | outcome [6] | Potency [7] > 46 µM | outcome [8] | Potency [9] | activity change, negative = inhibition ([10]; at 57.5 µM (top of the series)) 9.28% | outcome [11]
24.8%: max response [10, 29]

c1cnc(N2CC[C@@]3(CCCNC3)C2)nc1
active: Potency [4] 25.1 µM | Potency [13] 7.94 µM
29%: max response [10, 29]
inactive: Potency [2] > 11.4 µM | outcome [3] | activity change, negative = inhibition ([5]; at 7.69 µM (top of the series)) -23.9% | outcome [6] | Potency [7] > 46 µM | outcome [8] | Potency [9] | Potency [12] | activity change, negative = inhibition ([10]; at 57.5 µM (top of the series)) 6.19% | outcome [11]
20.5%: max response [10, 28]

CN1CC[C@@]2(CCCN(C(=O)c3csnn3)C2)C1
-13.7%: max response [10, 28]
inactive: Potency [2] > 11.4 µM | outcome [3] | Potency [4] | activity change, negative = inhibition ([5]; at 7.69 µM (top of the series)) -23.3% | outcome [6] | Potency [7] > 46 µM | outcome [8] | Potency [9] | activity change, negative = inhibition ([10]; at 57.5 µM (top of the series)) -3.58% | outcome [11]
-16.8%: max response [10, 29]

COc1ccccc1CN1CC[C@@]2(CCCN(C(=O)Oc3ccccc3)C2)C1
13.6%: max response [10, 29]
inactive: Potency [2] > 11.4 µM | outcome [3] | outcome [6] | Potency [7] > 46 µM | outcome [8] | activity change, negative = inhibition ([10]; at 57.5 µM (top of the series)) 7.75% | outcome [11]
active: Potency [4] 10 µM
2.61%: max response [10, 28]

CCC1CN2CCc3cc(OC)c(OC)cc3C2CC1CC1NCCc2cc(OC)c(OC)cc21 (configuration not stated)
8%: max response [10, 29]
inactive: activity change, negative = inhibition ([10]; at 57.5 µM (top of the series)) 7.1%
-0.174%: max response [10, 28]

CC1=NCCc2c1[nH]c1cc(O)ccc21
2% and 2.42%: max response [10, 28]
active: Potency [4] 12.6 µM and 25.1 µM | Potency [20] 3.26 µM | Potency [21] 12 µM | Potency [24] 63 µM and 28.1 µM and 48.4 µM | Potency [27] 12.6 µM
2.85% and 18.5%: max response [10, 29]
inactive: activity change, negative = inhibition ([5]; at 17.2 µM (top of the series)) -14.7% | outcome [6] | Potency [14] > 20.6 µM and > 46 µM | Potency [7] > 20.6 µM and > 46 µM | outcome [8] | Potency [9] | Potency [15] | Potency [12] | Potency [16] | Potency [17] | Potency [18] | activity change, negative = inhibition ([10]; at 25.7 µM (top of the series)) 1.71% | activity change, negative = inhibition ([10]; at 57.5 µM (top of the series)) 18.3% | Potency [19] | outcome [22] | Potency [23] | Potency [25] | activity change, negative = inhibition [26] 251% [at 30.8 µM]
